Screens: PubChem, National Center for Advancing Translational Sciences (NCATS)
The full list was thinned out, with hits kept by preference.
Shiga inhibitor: A qHTS for Small Molecule Inhibitors of Shiga Toxin | Vero cells, Shiga toxin protein synthesis inhibition reporter | inhibition, % at 38.7 µM | 290,000 tested, 9.2% active | AID 2315, 2010; in the data active = inhibition mostly above about 28%, no sharp cut-off; inactive = mostly below about 43%; also: 0% is about no effect
CHX counter: Cycloheximide Counterscreen for Small Molecule Inhibitors of Shiga Toxin | 300,000 tested, 12% active | cell reporter, cycloheximide protein synthesis inhibition counterscreen | max response, %; in the data active = max response mostly above about 13%, no sharp cut-off; inactive = mostly below about 14%; also: read at 38.3 µM for the half of the compounds with a filed dose; 0% is about no effect
LmPK inh: qHTS Assay for Inhibitors of Leishmania Mexicana Pyruvate Kinase (LmPK); Q27686; purified LmPK, Kinase-Glo ATP luminescence, 1 h; Potency, µM (highest dose often 57.5 µM), for the others: at the top dose activity change, negative = inhibition, most hits filed as inhibitors; 290,000 tested, 0.37% active; also: potency is read from the fitted curve at half-maximal effect; % is scaled to controls: 0 for no effect and ±100 for the full control effect
Target sequence (Q27686 whole entry, looked up): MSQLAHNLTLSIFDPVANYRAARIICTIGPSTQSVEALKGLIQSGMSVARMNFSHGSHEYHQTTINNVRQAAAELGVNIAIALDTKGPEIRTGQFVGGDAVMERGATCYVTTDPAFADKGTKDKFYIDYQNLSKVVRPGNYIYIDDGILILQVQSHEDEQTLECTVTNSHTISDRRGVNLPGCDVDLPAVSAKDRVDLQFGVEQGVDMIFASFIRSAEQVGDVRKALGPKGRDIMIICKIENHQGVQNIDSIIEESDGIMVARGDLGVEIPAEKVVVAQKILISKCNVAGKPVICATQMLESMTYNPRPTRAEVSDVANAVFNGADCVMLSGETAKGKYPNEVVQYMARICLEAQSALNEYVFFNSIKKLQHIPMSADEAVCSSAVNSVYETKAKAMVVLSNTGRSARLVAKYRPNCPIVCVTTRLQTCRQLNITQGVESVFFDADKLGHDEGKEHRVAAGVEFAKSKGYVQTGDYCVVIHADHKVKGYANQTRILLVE
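Purified LmPK (0.1 nM) with 0.5 mM PEP and 0.1 mM ADP in imidazole buffer pH 7.2 with MgCl2/KCl, 1 h at room temperature. ATP formed was read by luciferase luminescence and normalized to no-enzyme and uninhibited controls.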
Giardia FBPA inh: qHTS Assay for Inhibitors of Fructose-1,6-bisphosphate Aldolase from Giardia Lamblia | Potency, µM (series often up to 59.6 µM), without a hit: top-dose activity, negative = inhibition, most hits filed as inhibitors | purified Giardia FBPA | A8B2U2 | 290,000 tested, 0.71% active | AID 2451, 2010; also: potency is read from the fitted curve at half-maximal effect; % is scaled to controls: 0 for no effect and ±100 for the full control effect; nearly all actives have a fitted effect of over 55% in size
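Giardia FBPA (40 nM reagent) was preincubated 10 min at RT with compound (up to 57.5 uM final), then substrate plus GAPDH/TPI/NAD/arsenate coupling system with diaphorase/resazurin was added; resorufin fluorescence (525/598 nm) was read after 20 min.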
Sm TGR block: qHTS Assay for the Inhibitors of Schistosoma Mansoni Peroxiredoxins. Schistosoma mansoni thioredoxin glutathione reductase (TGR), Q962Y6. purified TGR, DTNB reduction, TNB absorbance 405 nm. Potency, µM (titrated, usually from 114 µM), inactives show top-dose activity change, negative = inhibition, hits mostly inhibitors. 360,000 tested, 3% active; also: potency is read from the fitted curve at half-maximal effect; % is scaled to controls: 0 for no effect and ±100 for the full control effect; nearly all actives have a fitted effect of over 60% in size
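First, TGR (20 nM dispensed) and NADPH were mixed with compound. Second, a 15 min room-temperature incubation followed. Third, further NADPH and then DTNB were added to start the reaction. Finally, TNB absorbance was monitored kinetically.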
TbPYK inhibitor: qHTS of Trypanosoma Brucei Inhibitors; AID 624173, 2012; pyruvate kinase (Trypanosoma brucei), Q57TT1; TbPYK enzyme, Kinase-Glo Plus ATP luminescence, 45 min; Potency, µM (doses to about 76.8 µM), inactives show top-dose activity, negative = inhibition, hits mostly inhibitors; 410,000 tested, 0.12% active; also: potency is read from the fitted curve at half-maximal effect; % is scaled to controls: 0 for no effect and ±100 for the full control effect; nearly all actives have a fitted effect of over 50% in size
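In this concentration-response screen, enzyme-free wells defined baseline while DMSO plates tracked drift. Each reaction combined TbPYK, substrate, compound and 130 uM ADP for 45 min at room temperature. Kinase-Glo Plus luminescence gave the signal.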
* = called active by the depositor. Unless noted, calls follow the shape of the dose curve; as a rule, active = well fitted curve in the direction sought with a large enough effect; inconclusive = small, poorly fitted or top-dose-only effect, or another doubt; inactive = no such curve, though single readings can be large; an effect the other way counts as inactive or inconclusive.

Results for C#CCn1c(=NC(=O)c2ccco2)sc2cccc(Cl)c21 ?
Shiga inhibitor: 23.7; CHX counter: 12.6*; LmPK inh: 9.0%; Giardia FBPA inh: -4.6%; Sm TGR block: 0.8%; TbPYK inhibitor: 0.1%

Results for CCN(C(=O)CSc1ncccc1C(=O)Oc1cccc([N+](=O)[O-])c1)c1cccc(C)c1 ?
Shiga inhibitor: -2.4; CHX counter: -3.9; LmPK inh: 1.6%; Giardia FBPA inh: 0.0%; Sm TGR block: 8.2%; TbPYK inhibitor: -3.0%

What do the screens show for `Cc1ccsc1CCN1C(=O)N(c2ccccc2)C(=O)C1CC(=O)Nc1ccc(F)cc1` (configuration not stated)?
Sm TGR block: 5.8%; TbPYK inhibitor: 4.3%

What do the screens show for `Cc1ccc2cc(CCNC(=O)CCCc3ccccc3)c(=O)[nH]c2c1`?
Shiga inhibitor: 4.9; CHX counter: -10.2; LmPK inh: -10.8%; Sm TGR block: 67.9%; TbPYK inhibitor: 1.4%

What do the screens show for `NC(=S)c1ccc[n+]([C@@H]2O[C@@H](COP(=O)([O-])OP(=O)(O)OC[C@H]3O[C@@H](n4cnc5c(N)ncnc54)[C@H](OP(=O)(O)O)[C@H]3O)C(O)C2O)c1` (some centres not stated)?
Giardia FBPA inh: 0.8%

How did O=C(OCc1nc2ccccc2s1)c1cc2ccccc2oc1=O do in these assays?
Shiga inhibitor: 39.5*; CHX counter: 34.0*; LmPK inh: -0.9%; Giardia FBPA inh: 0.1%; Sm TGR block: 3.2%

What do the screens show for `COc1cccc(NC(=S)NCc2ccccc2)c1`?
Shiga inhibitor: 33.0*; CHX counter: 21.7*; LmPK inh: -3.6%; Giardia FBPA inh: -5.3%; Sm TGR block: -25.3%; TbPYK inhibitor: -2.6%

What do the screens show for `Clc1nccnc1N/N=C/c1ccc(Br)cc1`?
Shiga inhibitor: 40.4*; CHX counter: 39.5*; LmPK inh: 17.8µM*; Giardia FBPA inh: inconclusive; Sm TGR block: -26.7%; TbPYK inhibitor: inconclusive

Results for COc1ccc(C2=CC3=C(Br)C(=O)C(C)(OC(=O)c4ccco4)C(=O)C3=CO2)cc1 (configuration not stated) ?
Shiga inhibitor: -3.4; CHX counter: 0.7; LmPK inh: -14.2%; Giardia FBPA inh: inconclusive; Sm TGR block: 5.01µM*; TbPYK inhibitor: -16.3%

Results for CC(=O)c1cccc(NC(=S)NC(=O)c2cccc(Cl)c2)c1 ?
Shiga inhibitor: active; CHX counter: 30.1*; LmPK inh: -0.1%; Giardia FBPA inh: inconclusive; Sm TGR block: 39.8µM*; TbPYK inhibitor: -7.4%

What do the screens show for `COc1cccc(C(=O)NC(=O)Nc2cc(C)[nH]n2)c1`?
Shiga inhibitor: 84.2*; CHX counter: 38.7*; LmPK inh: 0.3%; Giardia FBPA inh: -5.0%; Sm TGR block: 0.0%; TbPYK inhibitor: -10.5%

Results for COCC(=O)Nc1nnc(SCC(=O)NCc2cccs2)s1 ?
Shiga inhibitor: -15.3; CHX counter: 0.8; LmPK inh: -3.0%; Giardia FBPA inh: -0.6%; Sm TGR block: 6.3%; TbPYK inhibitor: -6.8%

Results for COC(=O)c1c(NC(=O)c2ccco2)sc2c1CCC2 ?
Shiga inhibitor: 12.1; CHX counter: 3.1; LmPK inh: 0.1%; Giardia FBPA inh: -6.4%; Sm TGR block: -28.7%; TbPYK inhibitor: 4.6%

How did O=C(COC(=O)Cc1ccc(Br)cc1)Nc1ccc(Cl)cn1 do in these assays?
TbPYK inhibitor: 1.0%

Results for COc1cccc(NC(=O)CN(C)C(=O)c2cc(-c3cccc(Br)c3)nc3ccccc23)c1 ?
Sm TGR block: -5.4%; TbPYK inhibitor: 0.3%

What do the screens show for `c1ccc(NCc2ccccn2)cc1`?
Shiga inhibitor: 94.9*; CHX counter: 18.4*; LmPK inh: -6.9%; Giardia FBPA inh: 0.0%; TbPYK inhibitor: -0.8%

How did CC1CCN(C(=O)c2cc3ccccc3c(=O)o2)CC1 do in these assays?
Shiga inhibitor: 43.8*; CHX counter: 15.9; LmPK inh: 0.2%; Giardia FBPA inh: 3.5%; Sm TGR block: -2.3%; TbPYK inhibitor: -2.2%

What do the screens show for `COc1ccc(/C=N/Nc2nccnc2Cl)c(OC)c1`?
Shiga inhibitor: 78.1*; CHX counter: 29.2*; LmPK inh: 10µM*; Giardia FBPA inh: -6.9%; TbPYK inhibitor: -29.3%

Results for O=C(NC(=S)Nc1cc([N+](=O)[O-])ccc1Cl)c1ccccc1 ?
Shiga inhibitor: 62.3*; CHX counter: 41.2*; LmPK inh: 5.5%; Giardia FBPA inh: inconclusive; Sm TGR block: -20.6%; TbPYK inhibitor: -2.9%

What do the screens show for `O=[N+]([O-])c1ccc(COc2cccnc2)cc1`?
Shiga inhibitor: 55.5*; CHX counter: 40.9*; LmPK inh: 6.7%; Giardia FBPA inh: -0.7%; Sm TGR block: 2.8%; TbPYK inhibitor: -2.6%

How did O=C(O)c1ccc(/C=N/NC(=O)c2ccc3c(c2)OCCO3)cc1 do in these assays?
Shiga inhibitor: 22.4; CHX counter: 20.8*; LmPK inh: -2.5%; Sm TGR block: -1.2%; TbPYK inhibitor: 0.0%

Results for Cc1cc(Nc2ccc3c(c2)OCCO3)c2ccccc2n1 ?
Shiga inhibitor: 14.9; CHX counter: 11.9; LmPK inh: -1.4%; Giardia FBPA inh: -11.4%; Sm TGR block: -7.9%; TbPYK inhibitor: 2.5%

Results for CC(C)NC(=S)NC(=O)c1ccc(-c2ccccc2)cc1 ?
Shiga inhibitor: 25.6*; CHX counter: 11.2; LmPK inh: -2.4%; Giardia FBPA inh: 1.7%; Sm TGR block: inconclusive; TbPYK inhibitor: -1.3%

How did c1ccc(-c2nc(-c3ccco3)n3ccccc23)cc1 do in these assays?
Shiga inhibitor: 1.9; CHX counter: 2.3; LmPK inh: 1.7%; Giardia FBPA inh: -23.6%; Sm TGR block: 11.2µM*; TbPYK inhibitor: 2.8%

Results for COC(=O)N(C)c1nc2ccccc2s1 ?
Shiga inhibitor: 64.5; CHX counter: 35.7*; LmPK inh: -7.3%; Giardia FBPA inh: -0.7%; Sm TGR block: -18.3%; TbPYK inhibitor: -5.1%

What do the screens show for `CCOc1ccc(CCNC(=O)CN2C(=O)NC3(CCCC3)C2=O)cc1OCC`?
Shiga inhibitor: 21.2; CHX counter: -5.2; LmPK inh: -4.5%; Sm TGR block: 3.1%; TbPYK inhibitor: 5.7%

Results for O=C(NCc1ccc2c(c1)OCO2)C1CCN(c2nccc(C(F)(F)F)n2)CC1 ?
Shiga inhibitor: -4.1; CHX counter: -1.8; LmPK inh: 3.3%; Giardia FBPA inh: 5.4%; Sm TGR block: -3.7%; TbPYK inhibitor: -2.5%
